# Test results from PubChem BioAssay (NCI).
# The panel holds about 83,000 compounds, 20% with a hit somewhere; the sample as a whole holds those more often.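 Note: values are percent growth. 100 is the growth of untreated cells, values between 100 and 0 indicate rising inhibition; between -100 and 0 indicates cell death.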 Active and inactive are the calls of the source. Rule for the calls: active = growth percent below 10; inactive = the rest.
# Test system: HL-60(TB) leukemia
# Assay: NCI-60 one-dose screen, 48 h (100 = growth as untreated, 0 = no growth, -100 = all killed)
# Conditions: 10 µM unless noted
row,Compound,growth
1,COc1cc(/C=C\c2cc(OC)c(OC)c(OC)c2)cc(NC(=O)/C=C/c2cc(OC)c(OC)c(OC)c2)c1OC,-6.4% (active)
2,N#CCc1cccc2ccccc12,90.6% (inactive)
3,CCOC(=O)c1cc2c(n(C)c1=O)-c1cnn(-c3ccc(OC)cc3)c1CC2,113% (inactive)
4,CC(C)NC(=O)N/C=C(\C#N)C(N)=O,137% (inactive)
5,CC(=O)Nc1ccc(C(=O)CCl)cc1,-19.4% (active)
6,COC(=O)c1ccc2oc(NC(=O)c3ccc(N4CCOCC4)c([N+](=O)[O-])c3)nc2c1,96.7% (inactive)
7,CC(=O)O[C@H]1CC[C@]2(C)[C@H]3CC[C@@H]4[C@H]5[C@H](C(C)C)CC[C@]5(C(=O)OCC(CO)(CO)N=C(N)N)CC[C@@]4(C)[C@]3(C)CC[C@H]2C1(C)C,-24.7% (active)
8,Nc1nc(I)c2ncn(C3OC(CO)C(O)C3O)c2n1 (stereo not given),99.4% (inactive)
9,O=C1/C(=C\c2ccc(Br)o2)SC(=S)N1CCc1ccc(O)cc1,42.2% (inactive)
10,C/C(=C\c1cnc(C)s1)[C@@H]1C[C@@H]2O[C@@H]2CCC[C@H](C)[C@H](O)[C@@H](C)C(=O)C(C)(C)[C@@H](O)CC(=O)O1,0.639% (active)
11,CC(=O)n1cc(-c2c[nH]c3ccccc23)c(-c2ccc(Cl)cc2)n1,135% (inactive)
12,N#Cc1c(-c2ccccc2)nc2c(c(-c3ccccc3)nn2-c2ccccc2)c1-c1ccc(N2CCCCC2)cc1,95.8% (inactive)
13,CCOC(=O)CC1C(COC(=O)NC)OC(n2cnc3c(NC(=O)Nc4ccccc4)ncnc32)C1O[Si](C)(C)C(C)(C)C (stereo not given),23.5% (inactive)
14,O=C1Nc2ccccc2C2c3cccn3-c3ccccc3N12 (stereo not given),86.1% (inactive)
15,Cc1nn(-c2nc3ccccc3[nH]2)c2c1C(c1ccc(O)cc1)CC(=O)N2 (stereo not given),82.1% (inactive)
16,COc1ccc(/C=C/C(=O)c2ccc(-n3cc(CN4CCN(c5cc6c(cc5F)c(=O)c(C(=O)O)cn6C5CC5)CC4)nn3)cc2)cc1,85.9% (inactive)
17,O=C(CSc1nc2ccc([N+](=O)[O-])cc2[nH]1)Nc1ccc([N+](=O)[O-])cc1,12.7% (inactive)
18,Oc1ccc(Nc2ccccc2)cc1,66.5% (inactive)
19,CC(=O)c1cc(C(=O)c2ccc3c(c2)Sc2ccccc2N3)c2c(C)cc(C)cn12,-12.6% (active)
20,O=C1c2ccccc2C(=O)c2c1cccc2-n1nnc2ccccc21,82.1% (inactive)

row,Compound,growth
1,O=c1nc(-c2ccccc2)c2cc(-c3ccc(C(F)(F)F)nc3)ccc2[nH]1,94.5% (inactive)
2,CCCCCCCC(=O)SCC/C=C/[C@@H]1CC(=O)NCc2nc(co2)C2=N[C@@](C)(CS2)C(=O)N[C@@H](C(C)C)C(=O)O1,8.71% (active)
3,CCCCCCCCCCCCOC(=O)/C=C\C(=O)NC(N)=O,52.3% (inactive)
4,c1ccc(-c2nnc(Nc3ccc4c(c3)OCCO4)o2)c(NCc2ccncc2)c1,6.43% (active)
5,S=C1CCCC(=S)N1,101% (inactive)
6,CS(=O)/C(C#N)=C\C=C\c1cccc(Cl)c1 (stereo not given),-1.97% (active)
7,c1ccc(Cn2cnc3ccc(-c4nc(-c5ccc6c(c5)ncn6C5CCCCC5)cn5ccnc45)cc32)cc1,-20.8% (active)
8,O=C(O)c1ccccc1Cc1ccc2c(c1)CCCC2,130% (inactive)
9,COc1ccc(N(C)c2nc(Cl)nc3cnn(C)c23)cc1,-4.95% (active)
10,Nc1ccc2ccc(NS(=O)(=O)N3CCCCC3)cc2c1,2.41% (active)
11,COc1ccc(/C=c2/c(=O)[nH]c3nc4sc(C)c(C)c4c(=O)n23)cc1,71.8% (inactive)
12,O=C1NC(=O)C2C(=O)NC(=O)C1C21CCc2ccccc21 (stereo not given),117% (inactive)
13,NC(=O)c1c(OCc2c(F)cc(Br)cc2F)nsc1NC(=O)NCCCCN1CCCC1,-64.6% (active)
14,Cc1ccc(-c2nc(-c3cn(C)c4ncccc34)cs2)cc1,16.2% [100 µM] (inactive)
15,Clc1ccccc1-c1cnn2cc(-c3ccccc3)cnc12,96.2% (inactive)
16,CSc1[nH]c2ncnc(N)c2c1C#N,112% (inactive)
17,CCS(=O)(=O)c1ncnc2nc[nH]c12,101% (inactive)
18,COC(=O)c1cc2oc(/C=C3/SC(=S)N(N)C3=O)cc2n1Cc1ccccc1,53.7% (inactive)
19,NC(=O)CC1(O)C=C(Br)C(=O)C(Br)=C1,-27.9% (active)
20,COc1ccc(C2=NN3C(C2)c2cc(Br)ccc2OC3c2ccncc2)cc1 (stereo not given),93.5% (inactive)
